From PubChem
DT40 TDP1 CPT: growth inhibition of DT40 Tdp1-/-;hTDP1 cells with camptothecin (screen for TDP1 inhibitors); chicken DT40 Tdp1-/-;hTDP1 cells + 20 nM CPT, ATP luminescence, 48 h; Potency, µM (series often up to 46.2 µM), inactives show top-dose activity change, negative = growth inhibition, hits mostly inhibitors; 12% of 420,000 active; AID 686979; also: potency is read from the fitted curve at half-maximal effect; nearly all actives have a fitted effect of over 55% in size
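Chicken DT40 Tdp1-/- cells complemented with human TDP1, 400 cells/well, exposed to compounds plus 20 nM camptothecin for at least 48 h at 37 C; viability read as ATP content by CellTiter-Glo luminescence.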
IL1B secr inh: blocks inflammasome-driven IL-1 beta release; activity change, % at 57.5 µM; AID 743279; THP-1 LPS/ATP IL-1B secretion, AlphaLISA, 16 h; hits give low values; 4.7% of 360,000 active; in the data active = activity change below about -50%; inconclusive = mostly about -30% to -49%
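THP-1 cells pretreated 1 hr with compounds (up to 57.5 uM final), then stimulated with LPS (250 ng/mL final) plus ATP (1.25 mM final); secreted IL-1B measured by AlphaLISA after 16 hr, decreased signal indicating inhibition.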
ELG1 DNA repair: inhibitors of ELG1-dependent DNA repair in HEK293T cells. HEK293T ELG1-luciferase reporter, luminescence, 16 h; DNA damage induced by 5-fluorouridine. Potency, µM (titrated, usually from 46.1 µM), inactives show at the top dose activity change, negative = inhibition, actives largely listed as inhibitors. 2.3% of 330,000 active. AID 504467; also: potency is read from the fitted curve at half-maximal effect; nearly all actives have a fitted effect of over 55% in size
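In this reporter screen, reduction of luminescence relative to DMSO vehicle indicated activity. Compounds and 5-fluorouridine were added together to 2,000 cells per well, incubated for 16 hr at 37 °C, then developed with ONE-Glo.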
DT40 TDP1 no CPT: qHTS for Inhibitors of human tyrosyl-DNA phosphodiesterase 1 (TDP1): qHTS in cells in absence of CPT | DT40 Tdp1-/- hTDP1 cells, no CPT, ATP luminescence, 48 h | Potency, µM (series often up to 46.2 µM), without a hit: at the top dose activity change, negative = growth inhibition, actives largely listed as inhibitors | 15% of 420,000 active; also: potency is read from the fitted curve at half-maximal effect; nearly all actives have a fitted effect of over 55% in size
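A cellular qHTS used chicken DT40 cells lacking endogenous Tdp1 but carrying stably transfected human TDP1. Compounds were applied without camptothecin, and cell growth kinetics were judged by ATP-dependent luminescence after ≥48 hr.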
Giardia kill: kills Giardia lamblia. Giardia lamblia trophozoite viability. activity change, % at 7.66 µM, hits read low. 0.15% of 340,000 active. AID 540267; in the data active = activity change below about -80%; inconclusive = between about -30% and that limit;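 also: parasites exposed to compound for two days anaerobically before the ATP read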
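Trophozoites 100 cells/well + cpd; 48 hrs, 37 deg C, anaerobic. ATPLite 1-Step added, 15-30 min RT, luminescence read (ATP-based viability).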
TDP1 inh: TDP1 (human) enzyme inhibition; Potency, µM (titrated, usually from 130 µM), for inactives: top-dose activity change, negative = inhibition, actives largely listed as inhibitors; AID 485290; recombinant TDP1, AlphaScreen DNA substrate cleavage; 0.28% of 350,000 active; Q9NUW8; also: potency is read from the fitted curve at half-maximal effect; nearly all actives have a fitted effect of over 40% in size
Target sequence (Q9NUW8 whole entry, looked up): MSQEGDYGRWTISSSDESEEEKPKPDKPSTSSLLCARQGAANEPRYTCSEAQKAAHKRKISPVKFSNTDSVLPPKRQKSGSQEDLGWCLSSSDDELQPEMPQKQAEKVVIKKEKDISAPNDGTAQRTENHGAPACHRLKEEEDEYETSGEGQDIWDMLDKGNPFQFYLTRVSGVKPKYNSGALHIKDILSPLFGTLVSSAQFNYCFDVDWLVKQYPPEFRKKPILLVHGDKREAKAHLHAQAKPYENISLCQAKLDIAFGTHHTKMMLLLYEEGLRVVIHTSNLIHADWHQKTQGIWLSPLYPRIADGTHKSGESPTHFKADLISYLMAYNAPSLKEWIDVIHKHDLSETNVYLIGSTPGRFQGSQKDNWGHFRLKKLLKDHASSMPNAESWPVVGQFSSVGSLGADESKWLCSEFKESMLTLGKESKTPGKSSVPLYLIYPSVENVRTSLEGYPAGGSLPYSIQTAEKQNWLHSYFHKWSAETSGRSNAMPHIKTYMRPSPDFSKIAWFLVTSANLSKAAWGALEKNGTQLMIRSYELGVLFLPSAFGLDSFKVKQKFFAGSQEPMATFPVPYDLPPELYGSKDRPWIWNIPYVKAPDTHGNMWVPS
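Steps: enzyme plus compound, 15 min RT; add biotin/phosphotyrosine-FITC oligonucleotide (15 nM final), react 5 min; add donor/acceptor beads (10 ug/ml final), 10 min; read AlphaScreen. Tdp1 at 1 nM final.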
* hit, by the source's call; ? = inconclusive; nt = no result shown; [ ] = another dose, or the depositor's remark. Shown are actives, neighbours in structure and some others; about 19% of the full set was active somewhere. Unless noted, calls follow the shape of the dose curve; as a rule, active = well fitted curve in the direction sought with a large enough effect; inconclusive = small, poorly fitted or top-dose-only effect, or another doubt; inactive = no such curve, though single readings can be large; an effect the other way counts as inactive or inconclusive. % is scaled to controls: 0 for no effect and ±100 for the full control effect.

SMILES | DT40 TDP1 CPT | IL1B secr inh | ELG1 DNA repair | DT40 TDP1 no CPT | Giardia kill | TDP1 inh
O=C(NCC(c1cccnc1)N1CCOCC1)C(=O)Nc1ccc(Cl)cc1 (stereo not drawn) | ? | nt | nt | ? | nt | -1%
Clc1ccc(-c2noc(CSc3nnc(-c4ccncc4)n3-c3ccccc3)n2)cc1 | ? | -56* | 16µM* | ? | -2 | 4%
CCc1ccc(C(O)c2ncc(-c3ccccc3F)[nH]2)cc1 (stereo not drawn) | ? | 13 | nt | ? | nt | nt
COCCCNC(=S)N1CCC(C(=O)c2ccc(Cl)cc2)CC1 | -65% | -12 | ? | -69% | 26 | nt
O=C(N/N=C/c1cccc2ccccc12)c1cccs1 | 26µM* | 51 | ? | ? | 3 | nt
Cc1ccc(CN(Cc2ccco2)C(=O)c2ccc(Cl)cc2)o1 | -27% | nt | nt | ? | nt | 12%
O=C(NCCc1csc(-c2ccc(Cl)cc2)n1)c1cccs1 | ? | nt | nt | 16µM* | nt | 7%
CCc1cc(-c2n[nH]c(C)c2-c2nc3ccccc3n2C)c(O)cc1O | ? | ? | ? | 18µM* | -2 | 5%
CCOc1cc(C2NC(=O)NC2=O)ccc1O (stereo not drawn) | 2% | -3 | -1% | -8% | -2 | 9%
CCOC(=O)c1c(-c2ccccc2)csc1NC(=O)c1cc(-c2ccc(F)cc2)on1 | 4% | nt | nt | 6% | nt | 0%
Nn1c(SCC(=O)Nc2ccc3c(c2)OCO3)nnc1-c1ccccc1 | -9% | -4 | 15% | 1% | 1 | -1%
CNC(=O)c1c(NC(=O)c2ccc(S(=O)(=O)N(C)c3ccccc3)cc2)sc2c1CCN(C(C)C)C2 | 18µM* | 43 | ? | 18µM* | 31 | 5%
COc1ccc(N2CCN(CCCNC(=O)C3CCC(CNc4nc(=S)[nH]c5ccccc45)CC3)CC2)cc1 (stereo not drawn) | ? | -7 | ? | 23µM* | -17 | 8%
CCc1nnc(NC(=O)CSc2nnc(C3CC3)n2C)s1 | 0% | 5 | 17% | -16% | 4 | 1%
CC(=O)n1cc(N(C(=O)CCl)c2ccc(C)cc2)c2ccccc21 | 3.3µM* | -95* | 23µM* | 1.6µM* | 0 | 4%
CN(C)c1ccc(-c2c3ccccc3nc3ccccc23)cc1 | ? | nt | nt | -25% | nt | nt
C[C@@H]1[C@H]2CCCC[C@H]2CN(C(=O)OC(C)(C)C)[C@@H]1CC(=O)c1ccccc1 | ? | 12 | 0% | 16µM* | -7 | -2%[56.1 µM]
Cc1cccc(-c2nn(-c3ccccc3)cc2C(=O)N(C)CC(=O)Nc2ccc(N3CCOCC3)cc2)c1 | -23% | 7 | 12µM* | -29% | -15 | nt
CCN(CC)C(=O)c1ccc(CS(=O)(=O)c2ccc(Br)cc2)cc1 | -27% | -17 | -21% | -9% | -24 | nt
COc1cc(/C=C2\SC(=N)N(c3ccc(F)cc3)C2=O)ccc1O | 26µM* | 2 | ? | 23µM* | -29 | 3%
Cc1cc(NC(=O)CSc2nnc3c4c(C)c(C)sc4ncn23)no1 | ? | 54 | -1% | 18µM* | -4 | 3%
COc1cc2c(cc1NC(=O)Cc1ccc(C)cc1)oc1ccccc12 | ? | -15 | ? | ? | -6 | 5%
CC(=O)c1ccc(NC(=O)[C@@H]2CCCN2C(=O)OC(C)(C)C)cc1 | 3% | 28 | ? | ? | -1 | nt
CC(=O)c1ccc(NC(=O)c2ccc(-n3cnnn3)cc2)cc1 | 7% | -5 | 15% | -15% | 4 | -6%
C#CCNC(=O)C1=C[C@H](C)C[C@H](OCc2ccc(CO)cc2)O1 | -19% | -15 | nt | -7% | -6 | nt
SMILES | DT40 TDP1 CPT | IL1B secr inh | ELG1 DNA repair | DT40 TDP1 no CPT | Giardia kill | TDP1 inh
O=C(CN1CCN(Cc2ccc(F)cc2Cl)S1(=O)=O)Nc1ccc(F)cc1 | 12µM* | nt | nt | 15µM* | nt | 3%
CN1CCN(c2ccc(NC(=O)c3ccc(Br)o3)cc2)CC1 | -2% | -22 | ? | 12% | 17 | 4%
CCCNC(=O)C1(C)CCN(CCC(=O)c2ccc(Br)cc2)C1 (stereo not drawn) | 2.6µM* | -14 | nt | 3.3µM* | nt | nt
Cc1ccc(S(=O)(=O)N2CCCC(C(=O)NCc3cccnc3)C2)cc1Cl (stereo not drawn) | -25% | 38 | -26% | ? | 4 | -4%
O=C1C(c2ccc(F)cc2)N(CCc2ccc(Cl)cc2)C(=O)CN1C1CCCCC1 (stereo not drawn) | 16µM* | nt | nt | 21µM* | nt | 3%
CCCCCCCCN1C(=O)[C@H](CC(=O)NCc2ccccc2)C[C@@]2(C(=O)OC)CC(C)(C)CC=C12 | 3.7µM* | -26 | nt | 5.2µM* | nt | nt
COC(=O)c1c(NC(=O)CN2C(=O)C(=O)N(CC(C)C)C2=O)sc(C)c1C | 20% | 10 | -15% | -26% | -11 | 1%
Cc1ccc(C)c(CN2C(=O)c3ccccc3S(=O)c3ccc(C(=O)N4CCN(c5ccccn5)CC4)cc32)c1 (stereo not drawn) | ? | -24 | ? | 16µM* | 2 | 2%
Cc1ccc(OCC(=O)N(Cc2ccco2)Cc2ccc(C)o2)cc1 | 16µM* | nt | nt | 16µM* | nt | 7%
O=C(NNC(=O)c1cccc2ccccc12)c1ccccc1O | 15µM* | 83 | -3% | ? | -1 | 3%
Cc1nc(N2CCOCC2)c2c(C(=O)NCCc3ccccc3)c(C)oc2n1 | 14% | nt | nt | -8% | nt | 3%
Cc1ccc(C)c(C(=O)CSc2nc3ccccc3c(=O)[nH]2)c1 | 2% | 1 | 10% | ? | 8 | -1%
COc1ccc(NC(=O)Cn2c(SCc3ccc(F)cc3)nc3cccnc32)c(OC)c1 | ? | nt | nt | 21µM* | nt | 5%
O=C(O)CCN1C(=O)/C(=C/c2cn(-c3ccccc3)nc2-c2cccs2)SC1=S | 4.6µM* | 16 | 3% | ? | 0 | -3%
CC(NC(=O)CNC(=O)C1CCCCC1)c1ccc(S(N)(=O)=O)cc1 (stereo not drawn) | 7% | -3 | 4% | -9% | 12 | 1%
CC(=O)N1CCc2c(sc3c2c(=O)n(-c2ccccc2C)c(=O)n3CC(=O)c2ccccc2)C1 | -2% | nt | nt | -23% | nt | 4%
